Screening results from PubChem BioAssay.
Sampled rows, rich in hits. Any-hit rate of the full collection: about 1.6%.
KCNQ2 inh = blocks the rat KCNQ2 potassium channel; CHO-K1 KCNQ2, FluxOR thallium flux, 20 min; active compounds read low; B-score at 10 µM; hit rate 1.1% among 310,000; AID 2156;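 active = fluorescence ratio B-score at most minus 3 library SDs, with starting brightness B-score within 2 library SDs, cut at about -5.5 in these data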
Target sequence (O88943 whole entry, looked up): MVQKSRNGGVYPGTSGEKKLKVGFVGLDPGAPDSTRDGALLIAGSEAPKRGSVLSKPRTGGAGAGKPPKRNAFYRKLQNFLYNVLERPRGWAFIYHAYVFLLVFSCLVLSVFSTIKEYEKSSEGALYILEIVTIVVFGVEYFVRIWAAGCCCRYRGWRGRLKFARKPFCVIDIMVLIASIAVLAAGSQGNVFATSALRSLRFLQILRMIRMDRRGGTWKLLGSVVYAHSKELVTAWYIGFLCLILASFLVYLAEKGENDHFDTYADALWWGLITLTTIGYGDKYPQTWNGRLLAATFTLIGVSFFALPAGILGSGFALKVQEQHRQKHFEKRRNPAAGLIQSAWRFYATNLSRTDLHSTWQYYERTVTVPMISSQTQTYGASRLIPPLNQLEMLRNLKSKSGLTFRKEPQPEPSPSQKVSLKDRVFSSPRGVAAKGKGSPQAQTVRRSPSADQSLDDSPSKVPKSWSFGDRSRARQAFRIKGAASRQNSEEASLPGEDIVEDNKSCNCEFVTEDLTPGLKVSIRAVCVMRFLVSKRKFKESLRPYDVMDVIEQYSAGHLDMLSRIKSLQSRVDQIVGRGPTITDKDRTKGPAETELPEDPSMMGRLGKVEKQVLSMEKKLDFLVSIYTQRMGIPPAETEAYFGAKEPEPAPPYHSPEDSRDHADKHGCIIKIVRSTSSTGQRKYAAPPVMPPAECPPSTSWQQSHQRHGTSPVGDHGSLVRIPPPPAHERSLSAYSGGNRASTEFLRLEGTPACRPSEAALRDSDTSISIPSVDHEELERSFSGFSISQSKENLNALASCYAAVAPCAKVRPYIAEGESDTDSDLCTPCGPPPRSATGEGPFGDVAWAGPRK
KCNQ2 enhance = potentiators of rat KCNQ2 potassium channel; CHO-K1 KCNQ2, FluxOR thallium flux fluorescence; active compounds read high; B-score at 10 µM; hit rate 0.54% among 310,000; AID 2239;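 active = fluorescence ratio B-score at least 3 SD of library B-scores, with initial fluorescence B-score within 3 of them, cut at about 5.3 in these data; same plate scores as AID 2156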;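 also: B-score of peak minus minimum over baseline fluorescence ratio after K+ and Tl+ stimulus; positive B-score means potentiation of KCNQ2 with more thallium influx and brighter signal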
Starred values were filed as active, the others as inactive.

`Cc1cc2ccccn2c1C(=O)c1ccncc1` gave KCNQ2 inh inactive and KCNQ2 enhance 1.3.
Screening Cc1cnc(C(=O)OCC(=O)c2ccc(Cl)cc2)cn1 returned KCNQ2 inh inactive.
Screening COc1cc(NC(=S)NCc2cccnc2)cc(OC)c1 returned KCNQ2 inh -7.4* and KCNQ2 enhance -7.4.
For CN1CCN(C(=O)C2=C[C@H](c3ccc(C(F)(F)F)cc3)C[C@H](OCc3ccc(CO)cc3)O2)CC1 the results were KCNQ2 inh inactive and KCNQ2 enhance 0.39.
For O=C(CN1CCN(Cc2ccc(F)cc2)CC1)NCc1ccccc1 the results were KCNQ2 inh inactive.
`CCOC(=O)[C@@H]1[C@H]2COc3ccccc3[C@H]2N2C(=O)N(c3ccccc3)C(=O)[C@]12C` gave KCNQ2 inh inactive and KCNQ2 enhance 4.2.
Screening O=C1CN(c2ccccc2)C(=S)N1C(=O)c1ccc(Br)cc1 returned KCNQ2 inh -5.8* and KCNQ2 enhance -5.8.
For COc1ccc(/C=[N+](\[O-])C2N(c3ccccc3)C(=S)SC2(C)C)cc1OC (stereo not given) the results were KCNQ2 inh inactive and KCNQ2 enhance 0.34.
For CCN(CC(=O)Nc1c(F)cccc1F)C(=O)c1n[nH]c2ccccc12 the results were KCNQ2 inh inactive and KCNQ2 enhance 0.98.
Screening CCc1ccc(-c2cn(-c3nc(C)cc(C)n3)c(=N)o2)cc1 returned KCNQ2 inh -6.4* and KCNQ2 enhance -6.4.
For O=Cc1ccc(O)c2ncccc12 the results were KCNQ2 inh inactive and KCNQ2 enhance 7.2*.
CCC(C(=O)NCc1ccco1)N(C(=O)CNS(=O)(=O)c1ccccc1)c1ccc(OC)cc1 (stereo not given) was read as KCNQ2 inh -5.8* and KCNQ2 enhance -5.8.
Screening O=C(O)CCNC(=O)CCCn1nnc2ccccc2c1=O returned KCNQ2 inh inactive and KCNQ2 enhance 0.25.
`C=CCNC(=O)c1sccc1Oc1ccc(F)cc1[N+](=O)[O-]` gave KCNQ2 inh inactive and KCNQ2 enhance 1.1.
COc1cccc(CN2CCN(C(=O)c3cc(-c4cccnc4)nc4ccc(C)cc34)CC2)c1 was read as KCNQ2 inh -7.3* and KCNQ2 enhance -7.3.
For CCN(CC)CC(=O)Nc1ccc(C)cc1C(=O)c1ccccc1 the results were KCNQ2 inh inactive.
For Cc1nn(CC(=O)Nc2c(F)c(F)cc(F)c2F)c(=O)c2cccn12 the results were KCNQ2 inh inactive.
For Cc1cccc(-n2c(SCC(N)=O)nc3c(c2=O)C2(CCCC2)Cc2ccccc2-3)c1 the results were KCNQ2 inh -6.8* and KCNQ2 enhance -6.8.
`COc1ccc(C(=O)N/C(=C\c2ccccc2)C(=O)Nc2ccc(C(=O)O)cc2)cc1` gave KCNQ2 inh inactive and KCNQ2 enhance 0.57.
CCOC(=O)N1CCN(C(=O)c2cc3c(s2)-c2ccc(Cl)cc2S(=O)(=O)C3)CC1 was read as KCNQ2 inh inactive and KCNQ2 enhance 2.
`CCCn1c(=O)c(C(=O)NCCc2ccc(OC)c(OC)c2)c(O)c2ccccc21` gave KCNQ2 inh -6.2* and KCNQ2 enhance -6.2.
Screening COC(=O)C(CC(=O)c1ccc(Br)cc1)n1ccnc1 (stereo not given) returned KCNQ2 inh -6.2* and KCNQ2 enhance -6.2.
`CC1CCN(Cc2nnnn2CCCC(=O)NCCc2cnn(C)c2)CC1` gave KCNQ2 inh inactive and KCNQ2 enhance 0.7.
For O=C(Cc1ccc(Cl)cc1)NNc1c(F)c(F)cc(F)c1F the results were KCNQ2 inh inactive and KCNQ2 enhance 0.53.
Screening CCOC(=O)c1c(-c2ccc(C)cc2)csc1NC(=O)C1CCCO1 (stereo not given) returned KCNQ2 inh inactive and KCNQ2 enhance 0.38.
CC(C)c1ccc(NC(=O)CCN2C(=O)[C@@H]3Cc4ccccc4CN3C2=O)cc1 was read as KCNQ2 inh inactive and KCNQ2 enhance 0.72.
For O=C(OC(C(=O)Nc1ccc(Cl)c(C(F)(F)F)c1)c1ccccc1)C1=COCCO1 (stereo not given) the results were KCNQ2 inh inactive.
`O=C(c1ccccc1NS(=O)(=O)c1cccc([N+](=O)[O-])c1)N1CCCC1` gave KCNQ2 inh inactive and KCNQ2 enhance 0.82.
Screening COc1ccc(C(=O)Nc2sc(C)c(-c3ccccc3)c2C#N)cc1OC returned KCNQ2 inh -6.4* and KCNQ2 enhance -6.4.
Screening N#Cc1ccc(NC(=O)N2CCC(c3nc4c(nnn4Cc4cccc(Cl)c4)c(=O)[nH]3)CC2)cc1 returned KCNQ2 inh -7.5* and KCNQ2 enhance -7.5.
`COc1ccccc1N1CCN(/N=C\c2sccc2C)CC1` gave KCNQ2 inh -6.2* and KCNQ2 enhance -6.2.
`COc1ccc(S(=O)(=O)NCC(c2ccc3c(c2)OCO3)N2CCOCC2)cc1` (stereo not given) gave KCNQ2 inh inactive.
CCc1nc2ccccc2c(C(=O)OCCN2C(=O)c3ccccc3C2=O)c1C was read as KCNQ2 inh -9.6* and KCNQ2 enhance -9.6.
Screening COc1ccc(OC)c(-c2csc(N(Cc3ccco3)C(=O)c3cccs3)n2)c1 returned KCNQ2 inh inactive.
Screening N=C(N)N1CCN(Cc2ccccc2)CC1 returned KCNQ2 inh inactive and KCNQ2 enhance 0.31.
